Assay results taken from the supplement of paper PMC7156485.
± gives the standard deviation of the averaged measurements.

What follows are compounds tested on HCC1569 (assay: cell number relative to DMSO (% of DMSO); higher = more cells (less growth inhibition / toxicity)). Details: concentration: 10 µM; 24 h.
Procedure, shortened: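 HCC1569 and TDF cells were seeded at 800 per well in 384-well plates in RPMI with 10% FBS and treated with compounds at 10 µM for 24 h at 37 °C, in triplicate. After fixation in 3.7% formaldehyde, cells were stained with a rabbit anti-H1.0 antibody, an AlexaFluor 647 secondary and DAPI, and six fields per well were imaged at ×10. H1.0 nuclear intensity or cell number is given as percent of the plate control, using the median of replicates, with HCC1569 values smoothed for positional effects.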
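Note: TDF denotes transformed human dermal fibroblasts of mesenchymal origin.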

| Compound | cell number |
| --- | --- |
| COc1ccc2c(c[n+](C)c3c4cc5c(cc4ccc23)OCO5)c1OC.[Cl-] [Chelerythrine] | 114 |
| O.O=P1(N(CCCl)CCCl)NCCCO1 (stereo not given) [Cyclophosphamide monohydrate] | 79.6 |
| CN1C2CCC1CC(OC(c1ccccc1)c1ccccc1N)C2 (stereo not given) [Aminobenztropine] | 103 |
| C[N+](C)(C)CCCCCCCCCC[N+](C)(C)C.[Br-].[Br-] [Decamethonium dibromide] | 101 |
| Cl.NCCc1ccc(O)cc1 [4-Hydroxyphenethylamine hydrochloride] | 96.2 |
| CCCN1CCCC2Cc3nc(N)ncc3CC21.Cl.Cl (stereo not given) [Quinelorane dihydrochloride] | 99.7 |
| NC(CCP(=O)(O)O)C(=O)O (racemic) | 99.4 |
| Cl.O=C(CCCN1CCC2(CC1)C(=O)NCN2c1ccccc1)c1ccc(F)cc1 [Spiperone hydrochloride] | 105 |
| CN1CC[C@@]2(C)c3cc(OC(=O)Nc4ccccc4)ccc3N(C)[C@@H]12 | 103 |
| CCCN(CCC)C1CCc2cccc(O)c2C1 (racemic) | 101 |
| COc1cc2c(c(OC)c1OC)-c1ccc(OC)c(=O)cc1C(NC(C)=O)CC2 (stereo not given) [Colchicine] | 57.57 ± 0.52 |
| Br.COC(=O)C1=CCCN(C)C1 [Arecoline hydrobromide] | 101 |
| CCCN1CCCC2Cc3[nH]ncc3CC21 (racemic) | 99.6 |
| BrC1C(Br)C(Br)C(Br)C(Br)C1Br (stereo not given) | 101 |
| NCC(CP(=O)(O)O)c1ccc(Cl)cc1 (stereo not given) [Phaclofen] | 106 |
